Active and inactive are the calls of the source. Rule for the calls: active = hit-call score of the fitted dose curve at least 0.9, where 1 is the maximum; inactive = score below 0.9.
Experiments:
[1] = read-out: Tissue Factor, F3 (gene 2152); test: BSK_CASM3C_TissueFactor: BioMAP Diversity Plus: CASM3C Assay for Tissue Factor Biomarker Activity (AID 2283052); conditions: primary human coronary artery smooth muscle cells; actives raise or lower the signal;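 note: cell surface tissue factor protein level read by ELISA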
[2] = read-out: Interferon-gamma inducible Protein 10 (IP10), CXCL10 (gene 3627); test: BSK_hDFCGF_IP10: BioMAP Diversity Plus: hDFCGF Assay for Interferon-gamma inducible Protein 10 (IP10) Biomarker Activity (AID 2283053); conditions: primary human foreskin fibroblasts; actives raise or lower the signal
How it was run: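 Primary human foreskin fibroblasts exposed to chemicals for 24 h. IP-10 measured by ELISA; changes fitted bidirectionally against DMSO baseline.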

[3] = read-out: Urokinase-type plasminogen activator receptor (uPAR), PLAUR (gene 5329); test: BSK_CASM3C_uPAR: BioMAP Diversity Plus: CASM3C Assay for Urokinase-type plasminogen activator receptor (uPAR) Biomarker Activity (AID 2283054); conditions: primary human coronary artery smooth muscle cells; actives raise or lower the signal;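 note: cell-surface uPAR protein level quantified by ELISA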
[4] = read-out: Vascular cell adhesion molecule 1 (VCAM1), VCAM1 (gene 7412); test: BSK_CASM3C_VCAM1: BioMAP Diversity Plus: CASM3C Assay for Vascular cell adhesion molecule 1 (VCAM1) Biomarker Activity (AID 2283055); conditions: primary human coronary artery smooth muscle cells; actives raise or lower the signal;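 note: VCAM-1 protein level quantified by ELISA on the cells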
[5] = read-out: Collagen III, COL3A1 (gene 1281); test: BSK_hDFCGF_CollagenIII: BioMAP Diversity Plus: hDFCGF Assay for Collagen III Biomarker Activity (AID 2283056); conditions: primary human foreskin fibroblasts; actives raise or lower the signal
How it was run: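 Human foreskin fibroblast primary cultures sampled 24 h after dosing; Collagen III quantified by ELISA. Signal fitted bidirectionally against DMSO baseline.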

[6] = read-out: Epidermal growth factor receptor (EGFR), EGFR (gene 1956); test: BSK_hDFCGF_EGFR: BioMAP Diversity Plus: hDFCGF Assay for Epidermal growth factor receptor (EGFR) Biomarker Activity (AID 2283057); conditions: primary human foreskin fibroblasts; actives raise or lower the signal
How it was run: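 Primary human foreskin fibroblasts (hDFCGF system), sampled 24 h after dosing; EGFR quantified by ELISA. Bidirectional fit relative to DMSO baseline; SRB total-protein staining in parallel cultures for cytotoxicity.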

[7] = read-out: Interleukin-8 (IL8), CXCL8 (gene 3576); test: BSK_hDFCGF_IL8: BioMAP Diversity Plus: hDFCGF Assay for Interleukin-8 (IL8) Biomarker Activity (AID 2283058); conditions: primary human foreskin fibroblasts; actives raise or lower the signal
How it was run: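 Primary human foreskin fibroblasts (hDFCGF system) dosed with chemical; IL-8 measured by ELISA 24 hours later. Bidirectional curve fitting relative to DMSO baseline; cytotoxicity tracked in parallel cultures by SRB total protein staining.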

[8] = BSK_hDFCGF_Proliferation: Cell Proliferation Assessment in the BioMAP Diversity Plus: hDFCGF Assay (AID 2283059); conditions: primary human foreskin fibroblasts;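 note: curves fitted for both rise and fall of signal versus DMSO baseline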
How it was run: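 Steps: dose primary human dermal fibroblasts (foreskin); […] fix in 10% TCA; stain with 0.1% SRB; read 560 nm; fit gain or loss of signal against DMSO.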

[9] = read-out: Macrophage colony-stimulating factor (MCSF), CSF1 (gene 1435); test: BSK_hDFCGF_MCSF: BioMAP Diversity Plus: hDFCGF Assay for Macrophage colony-stimulating factor (MCSF) Biomarker Activity (AID 2283060); conditions: primary human foreskin fibroblasts; actives raise or lower the signal
How it was run: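 Human foreskin fibroblast primary cultures; M-CSF measured by ELISA 24 hours after chemical dosing. Bidirectional fitting relative to DMSO, with overt cytotoxicity tracked by parallel SRB total-protein staining (0.1% SRB, 10% TCA fixation, 560 nm).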

[10] = BSK_hDFCGF_SRB: Viability Assessment in the BioMAP Diversity Plus: hDFCGF Assay (AID 2283061); conditions: primary human foreskin fibroblasts;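 note: cells exposed to compound for 24 h before the read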
How it was run: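 Human foreskin fibroblasts in 96-well plates were treated 24 h. Total protein was measured by 0.1% SRB staining after 10% TCA fixation, read at 560 nm. Data were fitted bidirectionally against DMSO.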

[11] = read-out: Monokine induced gamma interferon (MIG), CXCL9 (gene 4283); test: BSK_hDFCGF_MIG: BioMAP Diversity Plus: hDFCGF Assay for Monokine induced gamma interferon (MIG) Biomarker Activity (AID 2283063); conditions: primary human foreskin fibroblasts; actives raise or lower the signal
How it was run: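 MIG/CXCL9 measured by ELISA 24 h after dosing primary human skin fibroblasts. Activity fitted in both directions against DMSO controls. Cytotoxicity was checked in parallel cultures by SRB staining read at 560 nm.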

[12] = read-out: Matrix Metallopeptidase 1 (MMP1), MMP1 (gene 4312); test: BSK_hDFCGF_MMP1: BioMAP Diversity Plus: hDFCGF Assay for Matrix Metallopeptidase 1 (MMP1) Biomarker Activity (AID 2283064); conditions: primary human foreskin fibroblasts; actives raise or lower the signal
How it was run: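 Primary human foreskin fibroblasts in the hDFCGF system were dosed with test chemical, and MMP1 was measured by ELISA 24 h later. Values come from bidirectional curve fitting against the DMSO baseline.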

[13] = read-out: Vascular cell adhesion molecule 1 (VCAM1), VCAM1 (gene 7412); test: BSK_hDFCGF_VCAM1: BioMAP Diversity Plus: hDFCGF Assay for Vascular cell adhesion molecule 1 (VCAM1) Biomarker Activity (AID 2283065); conditions: primary human foreskin fibroblasts; actives raise or lower the signal;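 for AC50: VCAM-1 protein level quantified by ELISA after 24 h chemical exposure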
How it was run: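 Human foreskin fibroblast primary cells dosed with chemical, VCAM-1 measured by ELISA at 24 h. Bidirectional curve fitting relative to DMSO as negative control/baseline.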

[14] = read-out: Plasminogen activator inhibitor-1 (PAI1), SERPINE1 (gene 5054); test: BSK_hDFCGF_PAI1: BioMAP Diversity Plus: hDFCGF Assay for Plasminogen activator inhibitor-1 (PAI1) Biomarker Activity (AID 2283066); conditions: primary human foreskin fibroblasts; actives raise or lower the signal
How it was run: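 Human foreskin fibroblast primary cells, 24 h chemical exposure; PAI-1 measured by ELISA. Bidirectional fitting relative to DMSO; parallel cultures stained with SRB for total protein to flag overt cytotoxicity.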

[15] = read-out: Intercellular Adhesion Molecule 1 (ICAM1), ICAM1 (gene 3383); test: BSK_KF3CT_ICAM1: BioMAP Diversity Plus: KF3CT Assay for Intercellular Adhesion Molecule 1 (ICAM1) Biomarker Activity (AID 2283067); conditions: primary human keratinocytes with fibroblasts; actives raise or lower the signal
How it was run: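 Human keratinocyte–foreskin fibroblast co-culture was treated for 24 h. Cell-surface ICAM-1 was quantified by ELISA, fitted bidirectionally relative to DMSO. Cytotoxicity was checked in parallel cultures by SRB total-protein staining.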

[16] = read-out: Interferon-gamma inducible Protein 10 (IP10), CXCL10 (gene 3627); test: BSK_KF3CT_IP10: BioMAP Diversity Plus: KF3CT Assay for Interferon-gamma inducible Protein 10 (IP10) Biomarker Activity (AID 2283068); conditions: primary human keratinocytes with fibroblasts; actives raise or lower the signal
How it was run: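 KF3CT co-culture (keratinocytes + foreskin fibroblasts), 24 h compound, IP-10 by ELISA; bidirectional fit vs DMSO baseline.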

[17] = BSK_KF3CT_SRB: Viability Assessment in the BioMAP Diversity Plus: KF3CT Assay (AID 2283069); conditions: primary human keratinocytes with fibroblasts;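 note: total protein by sulforhodamine B staining as a cytotoxicity measure; read 24 h after compound addition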
How it was run: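 Human primary keratinocyte plus foreskin fibroblast co-culture exposed to chemicals for 24 h. Total protein measured by 0.1% sulforhodamine B staining after 10% TCA fixation, read at 560 nm; bidirectional fitting versus DMSO baseline.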

[18] = read-out: Interleukin-1 alpha (IL1a), IL1A (gene 3552); test: BSK_KF3CT_IL1a: BioMAP Diversity Plus: KF3CT Assay for Interleukin-1 alpha (IL1a) Biomarker Activity (AID 2283070); conditions: primary human keratinocytes with fibroblasts; actives raise or lower the signal
How it was run: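 Human keratinocyte plus foreskin fibroblast primary co-culture, sampled 24 h after chemical dosing. IL-1a measured by ELISA; responses fitted bidirectionally against DMSO baseline (negative control), so gain or loss of signal both count.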

[19] = read-out: TIMP metallopeptidase inhibitor 2 (TIMP2), TIMP2 (gene 7077); test: BSK_KF3CT_TIMP2: BioMAP Diversity Plus: KF3CT Assay for TIMP metallopeptidase inhibitor 2 (TIMP2) Biomarker Activity (AID 2283071); conditions: primary human keratinocytes with fibroblasts; actives raise or lower the signal
How it was run: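 Co-culture of human primary keratinocytes and foreskin fibroblasts, measured 24 h after chemical dosing. TIMP-2 quantified by ELISA and fitted in both directions relative to DMSO. Cytotoxicity checked in parallel cultures by SRB total-protein staining.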

Measured: AC50

CC(=O)c1c(C)c([N+](=O)[O-])c(C(C)(C)C)c([N+](=O)[O-])c1C
inactive: all assays above

COc1ccc(OC)c(N=Nc2c(O)ccc3ccccc23)c1
inactive: [1] | [3] | [6] | [7] | [14] | [15] | [16] | [17]
active: [2] 3.71 µM | [4] 20 µM | [5] 1.92 µM | [8] 10.2 µM | [9] 5.74 µM | [10] 8.26 µM | [11] 1.93 µM | [12] 14.2 µM | [13] 1.42 µM | [18] 8.38 µM | [19] 7.85 µM

Oc1c(Cl)cc(Cl)c(Cl)c1Cc1c(O)c(Cl)cc(Cl)c1Cl
inactive: [6]
active: [1] 1.73 µM | [2] 2.82 µM | [3] 1.97 µM | [4] 9.96 µM | [5] 4.93 µM | [7] 3.96 µM | [8] 0.113 µM | [9] 1.58 µM | [10] 5.15 µM | [11] 3.45 µM | [12] 3.28 µM | [13] 2.22 µM | [14] 0.338 µM | [15] 3.14 µM | [16] 2.4 µM | [17] 5.15 µM | [18] 1.83 µM | [19] 1.79 µM

COc1ccc(CCN2CCC(Nc3nc4ccccc4n3Cc3ccc(F)cc3)CC2)cc1
active: [5] 5 µM | [8] 5.42 µM | [9] 7.49 µM | [14] 7.58 µM
inactive: all other assays above

CC(CN=Cc1ccccc1O)N=Cc1ccccc1O (stereo not given)
inactive: all assays above

— PubChem BioAssay (EPA / NIEHS)
